Source: PubChem BioAssay AID651629 (Sanford-Burnham Center for Chemical Genomics, 2012)
The other results are listed elsewhere or left out. A number with no mark means an inactive call. The source made the active and inactive calls.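 Rule for the calls: active = mean inhibition across replicates of 40% or more; inactive = mean inhibition below 40%.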

Assay: triacylglycerol accumulation inhibitors, retest, confirmation, cell-based, single concentration, Nile Red fluorescence, H9c2 (AID 651629);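 note: plate controls were DMSO only wells for no effect and Triacsin C treated wells for full effect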
Conditions: H9c2 lipid accumulation, at 12.5 µM, stronger effect = higher value, cells loaded with 200 µM oleic acid

SMILES	inhibition
CN(/N=C/c1ccccc1)C(=S)c1ccccc1	12.5%
CC(=O)c1cccc(-c2ccc(CN3C(CC(C)C)C(=O)N(Cc4cn(CC5CCCCC5)nn4)CCS3(=O)=O)cc2)c1 (stereo not given)	47% (active)
CN(C)CCNC(=O)c1cccc(-c2cnc3c(NC=O)cc(-c4cccc(C(F)(F)F)c4)cn23)c1	50.4% (active)
COc1ccc2sc(-c3ccc(S(C)(=O)=O)cc3)c(C#Cc3cncn3C)c2c1	74.2% (active)
Cc1cc(NC(=O)CSc2nc(C(C)C)nc3sc4c(c23)CCC(C)C4)no1 (stereo not given)	51.7% (active)
COc1ccccc1NC1=NC(c2ccc(Cl)cc2)N=C(N)N1 (stereo not given)	74.9% (active)
O=C(Nc1cc2c3c(c1)C1CCCC1CN3CC1CCCC21)c1ccc([N+](=O)[O-])cc1 (stereo not given)	56.6% (active)
CC(=O)c1ccc(Oc2cc(C)nc(-n3nc(C)cc3C)n2)cc1	63.2% (active)
Cc1ccccc1OCC(=O)Nc1ccc(N2CCN(C(=O)C(C)C)CC2)c(Cl)c1	7.1%
COc1ccc(/C=C2/CCCc3ccccc3C2=O)cc1	54.5% (active)
O=C(Cc1cccc2ccccc12)Nc1ccc2oc(-c3ccccc3)nc2c1	25.7%
COC(=O)Nc1nc2ccc(Sc3ccccc3)cc2[nH]1	66.1% (active)
COC(=O)c1ccc(-c2c(-c3ccccc3)ncc3cc(OC)c(OC)cc23)cc1	13.2%
COC(=O)c1ccc(NCc2cc(O)ccc2O)cc1	29.9%
Cc1ccc(Sc2cc(N3CCOCC3)nc(-c3ccccc3)n2)cc1	62.5% (active)
